“And” between values parts separate entries of the source, which are not always exact repeats. Equal entries are not always repeated. Where two headings read alike, the source gives them in different places.
How the values were obtained:
ERN1 = details: concentration: 1 μM, replicates: in singlicate, n = 1
FAK = test system: T1, FAK; details: concentration: 1 μM, replicates: in singlicate; n = 1
T1 construct: gene PTK2

FER = details: concentration: 1 μM, replicates: in singlicate, n = 1
FES = details: concentration: 1 μM, replicates: in singlicate, n = 1
FGFR1 = details: concentration: 1 μM, replicates: in singlicate, n = 1
FGFR2 = details: concentration: 1 μM, replicates: in singlicate; n = 1
FGFR3 = details: concentration: 1 μM, replicates: in singlicate, n = 1
FGFR4 = details: concentration: 1 μM, replicates: in singlicate, n = 1
FGR = details: concentration: 1 μM, replicates: in singlicate, n = 1
FLT1 = details: concentration: 1 μM, replicates: in singlicate, n = 1
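Note: KINOMEscan kinase panel screen.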

## Cc1ccc(NC(=O)c2ccnc(N3CCN(C)CC3)c2)cc1-c1ccc(C(=O)NCC2CC2)cc1 [GW775604]
ERN1
  %Inh: 0%
FAK
  %Inh: 0%
FER
  %Inh: 24%
FES
  %Inh: 0%
FGFR1
  %Inh: 0%
FGFR2
  %Inh: 0%
FGFR3
  %Inh: 0%
FGFR4
  %Inh: 0%
FGR
  %Inh: 8%
FLT1
  %Inh: 0%

## Cc1nnc(-c2ccc3ncc(-c4ccc(S(C)=O)cc4)n3c2)o1 (stereo not shown)
ERN1
  %Inh: 10%
FAK
  %Inh: 0%
FER
  %Inh: 0%
FES
  %Inh: 4%
FGFR1
  %Inh: 0%
FGFR2
  %Inh: 0%
FGFR3
  %Inh: 0%
FGFR4
  %Inh: 0%
FGR
  %Inh: 0%
FLT1
  %Inh: 0%

## O=C1NC(=O)C(N2CCc3ccccc32)=C1c1cccc(Cl)c1 [SB-408010]
ERN1
  %Inh: 27%
FAK
  %Inh: 0%
FER
  %Inh: 0%
FES
  %Inh: 31%
FGFR1
  %Inh: 5%
FGFR2
  %Inh: 15%
FGFR3
  %Inh: 0%
FGFR4
  %Inh: 0%
FGR
  %Inh: 22%
FLT1
  %Inh: 11%

## CCc1nc(-c2cccc(C)c2)c(-c2ccnc(NCc3ccccc3)c2)s1
ERN1
  %Inh: 16%
FAK
  %Inh: 0%
FER
  %Inh: 0%
FES
  %Inh: 6%
FGFR1
  %Inh: 0%
FGFR2
  %Inh: 8%
FGFR3
  %Inh: 0%
FGFR4
  %Inh: 0%
FGR
  %Inh: 8%
FLT1
  %Inh: 0%

## c1ccc(-c2cc(-c3c[nH]nc3-c3ccccn3)ccn2)cc1 [GW576604]
ERN1
  %Inh: 0%
FAK
  %Inh: 6%
FER
  %Inh: 13%
FES
  %Inh: 0%
FGFR1
  %Inh: 0%
FGFR2
  %Inh: 0%
FGFR3
  %Inh: 0%
FGFR4
  %Inh: 67%
FGR
  %Inh: 9%
FLT1
  %Inh: 46%

## NCC(NC(=O)c1cc(-c2cn[nH]c2)c(-c2ccnc3[nH]ccc23)s1)c1ccccc1.O=C(O)C(F)(F)F.O=C(O)C(F)(F)F (stereo not shown) [GSK1325775]
ERN1
  %Inh: 29%
FAK
  %Inh: 57%
FER
  %Inh: 0%
FES
  %Inh: 0%
FGFR1
  %Inh: 20%
FGFR2
  %Inh: 0%
FGFR3
  %Inh: 0%
FGFR4
  %Inh: 0%
FGR
  %Inh: 0%
FLT1
  %Inh: 0%

## COc1cc2ncn(-c3cc(OCc4sccc4Cl)c(C(N)=O)s3)c2cc1OC [GSK448459]
ERN1
  %Inh: 0%
FAK
  %Inh: 0%
FER
  %Inh: 10%
FES
  %Inh: 0%
FGFR1
  %Inh: 0%
FGFR2
  %Inh: 15%
FGFR3
  %Inh: 13%
FGFR4
  %Inh: 0%
FGR
  %Inh: 9%
FLT1
  %Inh: 15%

## COc1ccc(Nc2ncc(C#N)c(Nc3ccccc3C(N)=O)n2)cc1N1CCN(C)CC1.Cl [GSK1558669]
ERN1
  %Inh: 92%
FAK
  %Inh: 100%
FER
  %Inh: 99.5%
FES
  %Inh: 99.3%
FGFR1
  %Inh: 100%
FGFR2
  %Inh: 99.8%
FGFR3
  %Inh: 99.9%
FGFR4
  %Inh: 85%
FGR
  %Inh: 96.5%
FLT1
  %Inh: 100%

## O=C1Cc2cc(Nc3nc(NCc4cccc(S(=O)(=O)C(F)(F)F)c4)ncc3C(F)(F)F)ccc2N1
ERN1
  %Inh: 0%
FAK
  %Inh: 0%
FER
  %Inh: 0%
FES
  %Inh: 7%
FGFR1
  %Inh: 0%
FGFR2
  %Inh: 1%
FGFR3
  %Inh: 5%
FGFR4
  %Inh: 0%
FGR
  %Inh: 0%
FLT1
  %Inh: 0%

## Nc1nc(-c2ccc3c(N)n[nH]c3c2)cc(N2CCCC2)n1 [GSK2227430]
ERN1
  %Inh: 0%
FAK
  %Inh: 0%
FER
  %Inh: 0%
FES
  %Inh: 1%
FGFR1
  %Inh: 0%
FGFR2
  %Inh: 38%
FGFR3
  %Inh: 0%
FGFR4
  %Inh: 0%
FGR
  %Inh: 20%
FLT1
  %Inh: 14%

## O=C(NOCC1CC1)c1ccc(F)c(F)c1Nc1ccc(I)cc1Cl
ERN1
  %Inh: 0%
FAK
  %Inh: 0%
FER
  %Inh: 0%
FES
  %Inh: 0%
FGFR1
  %Inh: 0%
FGFR2
  %Inh: 0%
FGFR3
  %Inh: 0%
FGFR4
  %Inh: 0%
FGR
  %Inh: 0%
FLT1
  %Inh: 10%

## O=C(Nc1cccc(-c2nn3ncccc3c2-c2ccnc(Nc3cccc(C(F)(F)F)c3)n2)c1)c1c(F)cccc1F [GSK299495]
ERN1
  %Inh: 15%
FAK
  %Inh: 0%
FER
  %Inh: 24%
FES
  %Inh: 0%
FGFR1
  %Inh: 0%
FGFR2
  %Inh: 0%
FGFR3
  %Inh: 0%
FGFR4
  %Inh: 0%
FGR
  %Inh: 95.5%
FLT1
  %Inh: 91.5%

## CCn1cnc2c(N)ncnc21 [GW345098]
ERN1
  %Inh: 25%
FAK
  %Inh: 7%
FER
  %Inh: 0%
FES
  %Inh: 14%
FGFR1
  %Inh: 0%
FGFR2
  %Inh: 7%
FGFR3
  %Inh: 0%
FGFR4
  %Inh: 0%
FGR
  %Inh: 12%
FLT1
  %Inh: 9%

## CC(C)(CN)c1nc(-c2ccc(Cl)c(O)c2)c(-c2ccncc2)[nH]1.O=C(O)C(F)(F)F [SB-477794]
ERN1; 1 µM
  %Inh: 1% and 22%
FAK
  %Inh: 0%
FER; 1 µM
  %Inh: 12% and 31%
FES; 1 µM
  %Inh: 0% and 22%
FGFR1; 1 µM
  %Inh: 24% and 54%
FGFR2
  %Inh: 0%
FGFR3; 1 µM
  %Inh: 8% and 33%
FGFR4; 1 µM
  %Inh: 18% and 0%
FGR; 1 µM
  %Inh: 95.3% and 94.8%
FLT1; 1 µM
  %Inh: 82% and 80%

## CSc1ccc(-c2cc3ncnc(SCC(=O)O)c3s2)cc1
ERN1
  %Inh: 0%
FAK
  %Inh: 0%
FER
  %Inh: 10%
FES
  %Inh: 9%
FGFR1
  %Inh: 5%
FGFR2
  %Inh: 0%
FGFR3
  %Inh: 0%
FGFR4
  %Inh: 0%
FGR
  %Inh: 23%
FLT1
  %Inh: 2%

## Cc1cccc(Cn2ccn3c(=O)cc(N4CCOCC4)nc23)c1 [GSK2297542]
ERN1
  %Inh: 16%
FAK
  %Inh: 0%
FER
  %Inh: 30%
FES
  %Inh: 10%
FGFR1
  %Inh: 0%
FGFR2
  %Inh: 16%
FGFR3
  %Inh: 16%
FGFR4
  %Inh: 10%
FGR
  %Inh: 32%
FLT1
  %Inh: 20%

From paper PMC5540273 (PLoS ONE, 2017)
